Most compounds without a hit are left out; they make up all but 20% or so of the library.
HCMV antiviral: qHTS Assay for inhibitors of the human cytomegalovirus (HCMV) | HFF cells, HCMV-luciferase reporter, 72 h; active compounds read low | activity change, negative = inhibition, % at 57.5 µM | 4.5% of 410,000 active | AID 1259415, 2018; in the data active = activity change below about -60%; inconclusive = no clear call, values can overlap the other calls; inactive = above about -39%
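Screen run at 2 compound doses on HFFs infected with reporter HCMV, MOI 1 PFU/cell. Luciferase activity from cell lysates at 72 h post infection gave inhibition relative to buffer-only and Salinomycin wells.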
Pf growth 96h: Primary qHTS for delayed death inhibitors of the malarial parasite plastid, 96 hour incubation; P. falciparum luciferase reporter growth, 96 h; Potency, µM (top dose mostly 28.7 µM), actives largely listed as inhibitors; 6.9% of 320,000 active
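Parasite growth measured via integrated firefly luciferase reporter in P. falciparum. Infected erythrocytes at 2% hematocrit, 0.05% parasitemia final were treated 96 hours at 37 C under 5% CO2, and luminescence was read.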
CHX counter: Cycloheximide Counterscreen for Small Molecule Inhibitors of Shiga Toxin; cell reporter, cycloheximide protein synthesis inhibition counterscreen; 12% of 300,000 active; max response, %; in the data active = max response mostly above about 13%, no sharp cut-off; inactive = mostly below about 14%; also: read at 38.3 µM for the half of the compounds with a filed dose
Shiga toxin inh: A qHTS for Small Molecule Inhibitors of Shiga Toxin; Vero cells, Shiga toxin protein synthesis inhibition reporter; inhibition, % at 38.7 µM; 9.2% of 290,000 active; AID 2315, 2010; in the data active = inhibition mostly above about 28%, no sharp cut-off; inactive = mostly below about 43%
Pf growth 48h: Primary qHTS for delayed death inhibitors of the malarial parasite plastid, 48 hour incubation; Potency, µM (highest dose often 28.7 µM), usual class: inhibitors; AID 504832, 2011; P. falciparum luciferase growth in erythrocytes, 48 h; 5.9% of 310,000 active
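Parasite viability was followed by luminescence of a genomically integrated firefly luciferase. Cultures held 0.1% parasitemia at 2% hematocrit (final), incubated under 5% CO2 at 37 C.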
Numbers stand for hits; – = inactive; ? = inconclusive; · = no result given. Unless noted, calls follow the shape of the dose curve; as a rule, active = well fitted inhibition curve with a large enough effect; inconclusive = small, poorly fitted or top-dose-only effect, or another doubt; inactive = no such curve, though single readings can be large or run the other way.

SMILES | HCMV antiviral | Pf growth 96h | CHX counter | Shiga toxin inh | Pf growth 48h
CCOC(=O)[C@H]1[C@H]2COc3ccc(Cl)cc3[C@@H]2N2C(=O)c3cc(Br)ccc3NC(=O)[C@@]12C | – | ? | · | · | ?
COc1ccc(Cc2nc3ccc(C(=O)N(C)CCCN4CCOCC4)cc3o2)cc1 | – | ? | – | – | –
Clc1ccc(-c2nc3ccccn3c2CN2CCCCC2)cc1 | -76.7 | – | 18.6 | – | ?
CCOCCc1nn2c(=O)cc(COC(=O)COc3ccc(C)c(C)c3)nc2s1 | – | · | · | · | ·
Cc1[nH]n(-c2ccccc2)c(=O)c1/C=N/NC(=O)COc1ccccc1[N+](=O)[O-] | – | ? | – | – | ?
CCN(CC)C(=O)CSc1n[nH]c(=O)n1CCc1ccccc1 | – | – | – | – | –
CCOc1ccccc1CSc1nc2ccccc2[nH]1 | ? | ? | 19 | – | ?
COc1ccc(-c2nnc(NC(=O)c3c(OC)cccc3OC)s2)cc1 | – | – | – | – | –
NS(=O)(=O)c1ccc(Nc2ccc([N+](=O)[O-])c3nonc23)cc1 | – | 9.3µM | – | – | ?
CC(C)(C)c1ccc(Cn2nnc3c(=O)[nH]c(C4CCN(C(=O)Cc5cccs5)CC4)nc32)cc1 | ? | · | – | – | 5.9µM
C=CCN1C(=O)CN=C1Nc1cc(C)ccc1C | – | – | – | – | –
O=C(Nc1cccc2cccnc12)c1ccccc1 | · | · | 25 | 43 | ·
CCOC(=O)C1(Cc2cccc(OC)c2)CCN(Cc2ccc(C)s2)CC1 | – | ? | – | – | ?
O=C(CSCc1ccc(Cl)cc1)NCc1ccc2c(c1)OCO2 | ? | – | – | – | –
Cc1ccccc1NC(=O)CSCn1nnc2c(=O)[nH]c(Cc3ccc(F)cc3)nc21 | – | · | · | · | ·
O=C(Cc1ccc(Cl)cc1)N/N=C/c1ccccc1 | -68 | ? | – | – | –
CC(=O)n1cc([C@H]2C=C(C(=O)N3CCN(Cc4ccc5c(c4)OCO5)CC3)O[C@@H](OCc3ccc(CO)cc3)C2)c2ccccc21 | – | 3.3µM | – | – | 4.7µM
CON(C)C(=O)Nc1ccc(Br)cc1 | · | · | – | – | ·
CN(C(=O)CSc1nc(-c2ccc(C(C)(C)C)cc2)c(C#N)c(=O)[nH]1)C1CCCCC1 | – | – | – | – | –
Clc1ccc(-c2cn3cccnc3n2)cc1Cl | ? | · | 25.9 | – | –
COc1ccc([N+](=O)[O-])c(S(=O)(=O)c2ccccc2)n1 | -97.2 | ? | – | – | –
CCOc1ccc(NC(=O)c2ccc(OC)cc2)cc1 | – | ? | 43 | 61 | –
Cc1ccc(/C(N)=N/OC(=O)c2cccs2)cc1 | – | – | 39 | 37 | –
Cc1ccc(NC(=O)CSc2ncccc2C(=O)Oc2ccccc2Cl)cc1Cl | – | · | · | · | ·
N/C(=N\OC(=O)COc1ccc(Cl)cc1)c1ccc(Cl)cc1 | – | – | – | – | –

Screening results (PubChem)
